# Compound activity (PubChem BioAssay)
# A selection: hits, their analogues and other compounds. The true share with any hit is near 1.8%.
# Jurkat NFkB inh = inhibitors of induced NF-kB luciferase reporter, primary screen, TCR NF-kB activation inhibitor project, cell-based, luminescence, uHTS. Jurkat, PMA/ionomycin-induced NF-kB luciferase reporter. 330,000 tested, 0.53% active. inhibition, % at 4 µM; in the data active = inhibition above about 50%
# Beta cell apopt = inhibitors of cytokine-induced beta cell apoptosis, primary screen, luminescence. INS-1E cytokine-induced death, ATP luminescence, 48 h; percent of positive-control rescue, neutral wells zero. protection from apoptosis, % (no concentration beside the values). 300,000 tested, 0.8% active. AID 435005, 2010;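 active = Every replicate reaches about 75%, or at least half do and their mean reaches it too, limit read from the data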;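 also: 0% = cytokine-treated negative control wells and 100% = positive control rescue; higher means more ATP so stronger rescue from cytokine killing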
# 697 NFkB inh = inhibitors of PMA/ionomycin-induced NF-kB reporter, 697 cells, primary screen, B-cell NF-kB inhibitor project, cell-based, luminescence, uHTS; 697 B-cell NF-kB luciferase reporter, 16 h; inhibition, % at 4 µM; 330,000 tested, 0.33% active; AID 435022, 2010; in the data active = inhibition above about 35%
# Gli-Sufu block = Gli-Sufu pathway antagonists, primary screen, luciferase luminescence, Sufu-KO-LIGHT cells, uHTS; Sufu-KO-LIGHT fibroblasts, Gli luciferase reporter luminescence; inhibition, % at 5 µM; 340,000 tested, 0.74% active;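 active = inhibition above about 55%, limit read from the data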;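 also: 0% = DMSO-treated cells and 100% = wells with medium but no cells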
# The depositor's hits bear a star; · = no result shown.
SMILES,Jurkat NFkB inh,Beta cell apopt,697 NFkB inh,Gli-Sufu block
CCCCC(=O)NC(c1cccs1)c1cc(Cl)c2cccnc2c1O (configuration not stated),16,94*,-22,22
CC(=O)C1=C(C)NC(SCC(=O)c2ccc(F)cc2)=C(C#N)C1c1ccco1 (configuration not stated),-9,-4,-6,10
Cc1cc(C(C)(C)CC(C)(C)C)ccc1OCCOCC[N+](C)(C)Cc1ccccc1,17,100*,23,65*
CC(C)NC(=S)NC(c1ccccc1)(c1ccccc1)c1ccccc1,8,112*,-33,29
O=C(CN1CCN(C(=O)c2ccco2)CC1)Nc1ccc(Br)cc1,-3,2,10,1
O=C(Nc1ccccc1)Nc1ccc(-n2ccc(C(F)(F)F)n2)cc1,-116,116*,-98,40
O=C(NCCOc1ccccc1)c1ccccc1Cl,-130,-5,-156,-90
Cc1sc2ncnc(N/N=C/c3ccccc3O)c2c1C,·,85*,·,·
Nc1nc(-c2ccccc2)c(-c2ccc([N+](=O)[O-])cc2)s1,7,93*,-14,8
C=CCOc1c(Cl)cc(CNc2ccc(N(C)C)cc2)cc1OC,5,26,-11,46
CCCCn1c(SCC(=O)Nc2ccc3c(c2)OCO3)nc2c1c(=O)n(C)c(=O)n2C,-8,6,3,37
COc1ccc(CNC(=O)C2CCN(S(=O)(=O)c3ccc4c(c3)N(C(C)=O)CCO4)CC2)cc1,14,2,9,-4
CC(CNC(=O)c1ccc(OC2CCN(Cc3ccccn3)CC2)cc1)Oc1cccnc1 (configuration not stated),5,100*,-14,12
C=CCSc1nsc(NC(=O)Nc2ccc(F)cc2)n1,-1,111*,-39,39
N#Cc1c(C(F)(F)F)cc(C2CC2)nc1N1CCCC1,-4,·,6,0
COc1ccccc1NC(=S)NC1CCCCCCCCCCC1,4,77*,-5,9
COc1ccc(-n2ncc3c(N4CCCCC4)ncnc32)cc1,15,14,-26,56*
Cc1ccc(-c2cc(C(=O)N3CCN(c4ccccc4O)CC3)c3ccccc3n2)cc1,-9,6,-24,-21
CCc1n[nH]c(=O)c2cc3cc(OC)ccc3n12,-39,-4,-18,3
O=C(O)c1ccc(OCc2cn3ccccc3n2)cc1,-11,-6,-10,-7
CCc1noc(C)c1C(=O)OC(C)C(=O)NCc1ccc(OC)cc1 (configuration not stated),-1,-4,6,0
CCN(CC)CCn1nc2c3c(cccc3c1=O)-c1ccccc1-2,31,113*,-173,47
NS(=O)(=O)c1ccc(NC2=CC(=O)C(=O)c3ccccc32)cc1,-4,64,12,-11
CC1(C)C[C@@H]2C[C@@](C)(CN2C(=O)c2cc(COc3cccc(C(F)(F)F)c3)on2)C1,-23,104*,-46,19
CC1Cc2ccccc2N1S(=O)(=O)c1cnc[nH]1 (configuration not stated),8,-3,18,-10
SMILES,Jurkat NFkB inh,Beta cell apopt,697 NFkB inh,Gli-Sufu block
COc1ccc(-n2c(=S)[nH]c3cc(C(=O)Nc4ccccc4OC)ccc3c2=O)cc1,14,77*,-17,·
COc1cc2ccccc2cc1C(=O)Nc1sc2c(c1C(N)=O)CCN(C(C)C)C2,3,112*,-92,·
CCN(CC)S(=O)(=O)c1ccc(Cl)c(C(=O)Nc2ccc(Cl)cc2[N+](=O)[O-])c1,5,100*,-5,27
O=C(O)CSc1ncnc2sc(-c3ccccc3)cc12,5,-5,-18,44
C=CCc1ccccc1OCC(O)CNC (configuration not stated),-12,-3,-7,6
CC1(C)Cc2c(c(N3CCOCC3)nc3sc4c(NN)ncnc4c23)CS1,-5,81*,-18,2
COc1ccc(/C=C/C(=O)c2ccc([N+](=O)[O-])o2)cc1OC,26,112*,-17,24
COCc1ccc(O)c2ncccc12,25,91*,5,2
CCC(=O)NC(c1cc(Cl)c2cccnc2c1O)C(C)C (configuration not stated),34,105*,14,6
COc1ccc(C(=O)/C=C/NCc2ccc(C)cc2)cc1,-9,-1,16,-12
CN(C)S(=O)(=O)c1cccc(NC(=S)N/N=C/c2cccc(O)c2)c1,-5,-7,-1,15
COc1cc(NC(=O)c2ccccn2)cc(OC)c1OC,-20,-7,-1,-18
COc1cc2nc(N3CCN(c4cc(C)ccc4C)CC3)nc(N)c2cc1OC,26,118*,-18,22
O=C1C=C(N2CCCCC2)c2ccccc2C1=O,12,117*,-3,2
COc1cc(Cl)ccc1OCc1cc(C(=O)N(C)Cc2cccc3cnccc23)no1,-52,·,-54,4
CCOc1ccc(NS(=O)(=O)c2ccc(NC(=S)NC(C)=O)cc2)cc1,11,2,-5,12
CCOC(=O)c1c(C)[nH]c(C(=O)OCc2ccc(F)cc2)c1C,-112,-1,-158,-70
COc1ccccc1N1CCN(C(CNS(=O)(=O)c2ccccc2)c2ccccc2)CC1 (configuration not stated),5,6,-28,9
Cc1cc(=O)[nH]c(SCC(=O)Nc2ccc(S(=O)(=O)N3CCOCC3)cc2)n1,-13,-1,-2,8
CCCCC1CCC(C(=O)OCC(=O)N(CCOC)c2c(N)n(Cc3ccccc3)c(=O)[nH]c2=O)CC1 (configuration not stated),1,-6,8,-2
COc1ccc2nc(Nc3nc(CSc4nc5ccccc5[nH]4)cc(=O)[nH]3)nc(C)c2c1,49,77*,18,-64
O=C(NCCO)c1ccc2c3n(nc2c1)-c1ccc(Cl)cc1CO3,8,3,-64,-24
Cc1cc(=O)oc2cc(OCC(O)CN3CCN(c4ccccc4)CC3)ccc12 (configuration not stated),8,2,6,-8
Cc1ccc(NC(=O)c2cc3ccccc3o2)cc1S(=O)(=O)N(C)C,·,·,·,-121
C/C(Cn1nnc([N+](=O)[O-])n1)=N\NC(=O)c1ccccc1Cl,2,80*,22,-3
SMILES,Jurkat NFkB inh,Beta cell apopt,697 NFkB inh,Gli-Sufu block
CCCCCCCCNC(C)C(O)c1ccc(SC(C)C)cc1 (configuration not stated),9,117*,3,22
O=c1c2cccc3c2c(nn1CN1CCOCC1)-c1ccccc1-3,-17,4,16,-10
CCCCCc1cc(=O)oc2c(C(CCN3CCCC(C)C3)c3ccc(OC)cc3)c(OC)cc(OC)c12 (configuration not stated),13,109*,6,11
COc1ccc(C2NC(=O)c3sc(=S)n(-c4ccccc4)c3N2)cc1 (configuration not stated),-15,-5,-18,11
COc1cc(C(=O)Oc2ccccc2/C=N/NC(=O)c2ccc(C)cc2)cc(OC)c1OC,-11,103*,-186,-16
C[C@@H]1C[C@@H]2OC(=O)[C@]3(C)[C@H]2[C@@H](OC3(C)O)[C@]2(C)C(=O)C=C[C@H]12 (some centres not stated),10,-6,-46,8
Oc1ccc(Cn2ccnc2)c2cccnc12,-8,-3,-11,7
O=C(Nc1ccc(F)cc1)c1cccnc1,9,76*,16,-7
